# Only some compounds are listed: those with a hit (about 1.2% of all), similar ones and a draw of the others.
# PfHsp40 yeast: compounds rescuing yeast from Plasmodium falciparum HSP40 toxicity; S. cerevisiae expressing PfHsp40, growth rescue, ATP luminescence; growth rescue, % at 12.5 µM; 340,000 compounds, 0.68% hits; in the data active = growth rescue above about 28%, passing the limit was not always enough; inconclusive = no clear call, values can overlap the other calls;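 note: yeast W303a lacking pdr1 and pdr3 grown in galactose medium; growth measured after three days at 30 °C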
# Yp Topo-I inh: blocks Yersinia pestis topoisomerase I activity. Y. pestis Topo-I cleavage product accumulation, plate reader. activity, % at 10 µM. 360,000 compounds, 0.064% hits. AID 504884; in the data active = activity above about 50%, passing the limit was not always enough; inconclusive = no clear call, values can overlap the other calls
# TcdB inh: TcdB glycohydrolase inhibition; P18177; TcdB glycohydrolase enzymatic assay, plate reader; inhibition, % at 9.99 µM; 350,000 compounds, 0.24% hits; AID 652162; in the data active = inhibition above about 10%
# Target sequence (P18177 whole entry, looked up): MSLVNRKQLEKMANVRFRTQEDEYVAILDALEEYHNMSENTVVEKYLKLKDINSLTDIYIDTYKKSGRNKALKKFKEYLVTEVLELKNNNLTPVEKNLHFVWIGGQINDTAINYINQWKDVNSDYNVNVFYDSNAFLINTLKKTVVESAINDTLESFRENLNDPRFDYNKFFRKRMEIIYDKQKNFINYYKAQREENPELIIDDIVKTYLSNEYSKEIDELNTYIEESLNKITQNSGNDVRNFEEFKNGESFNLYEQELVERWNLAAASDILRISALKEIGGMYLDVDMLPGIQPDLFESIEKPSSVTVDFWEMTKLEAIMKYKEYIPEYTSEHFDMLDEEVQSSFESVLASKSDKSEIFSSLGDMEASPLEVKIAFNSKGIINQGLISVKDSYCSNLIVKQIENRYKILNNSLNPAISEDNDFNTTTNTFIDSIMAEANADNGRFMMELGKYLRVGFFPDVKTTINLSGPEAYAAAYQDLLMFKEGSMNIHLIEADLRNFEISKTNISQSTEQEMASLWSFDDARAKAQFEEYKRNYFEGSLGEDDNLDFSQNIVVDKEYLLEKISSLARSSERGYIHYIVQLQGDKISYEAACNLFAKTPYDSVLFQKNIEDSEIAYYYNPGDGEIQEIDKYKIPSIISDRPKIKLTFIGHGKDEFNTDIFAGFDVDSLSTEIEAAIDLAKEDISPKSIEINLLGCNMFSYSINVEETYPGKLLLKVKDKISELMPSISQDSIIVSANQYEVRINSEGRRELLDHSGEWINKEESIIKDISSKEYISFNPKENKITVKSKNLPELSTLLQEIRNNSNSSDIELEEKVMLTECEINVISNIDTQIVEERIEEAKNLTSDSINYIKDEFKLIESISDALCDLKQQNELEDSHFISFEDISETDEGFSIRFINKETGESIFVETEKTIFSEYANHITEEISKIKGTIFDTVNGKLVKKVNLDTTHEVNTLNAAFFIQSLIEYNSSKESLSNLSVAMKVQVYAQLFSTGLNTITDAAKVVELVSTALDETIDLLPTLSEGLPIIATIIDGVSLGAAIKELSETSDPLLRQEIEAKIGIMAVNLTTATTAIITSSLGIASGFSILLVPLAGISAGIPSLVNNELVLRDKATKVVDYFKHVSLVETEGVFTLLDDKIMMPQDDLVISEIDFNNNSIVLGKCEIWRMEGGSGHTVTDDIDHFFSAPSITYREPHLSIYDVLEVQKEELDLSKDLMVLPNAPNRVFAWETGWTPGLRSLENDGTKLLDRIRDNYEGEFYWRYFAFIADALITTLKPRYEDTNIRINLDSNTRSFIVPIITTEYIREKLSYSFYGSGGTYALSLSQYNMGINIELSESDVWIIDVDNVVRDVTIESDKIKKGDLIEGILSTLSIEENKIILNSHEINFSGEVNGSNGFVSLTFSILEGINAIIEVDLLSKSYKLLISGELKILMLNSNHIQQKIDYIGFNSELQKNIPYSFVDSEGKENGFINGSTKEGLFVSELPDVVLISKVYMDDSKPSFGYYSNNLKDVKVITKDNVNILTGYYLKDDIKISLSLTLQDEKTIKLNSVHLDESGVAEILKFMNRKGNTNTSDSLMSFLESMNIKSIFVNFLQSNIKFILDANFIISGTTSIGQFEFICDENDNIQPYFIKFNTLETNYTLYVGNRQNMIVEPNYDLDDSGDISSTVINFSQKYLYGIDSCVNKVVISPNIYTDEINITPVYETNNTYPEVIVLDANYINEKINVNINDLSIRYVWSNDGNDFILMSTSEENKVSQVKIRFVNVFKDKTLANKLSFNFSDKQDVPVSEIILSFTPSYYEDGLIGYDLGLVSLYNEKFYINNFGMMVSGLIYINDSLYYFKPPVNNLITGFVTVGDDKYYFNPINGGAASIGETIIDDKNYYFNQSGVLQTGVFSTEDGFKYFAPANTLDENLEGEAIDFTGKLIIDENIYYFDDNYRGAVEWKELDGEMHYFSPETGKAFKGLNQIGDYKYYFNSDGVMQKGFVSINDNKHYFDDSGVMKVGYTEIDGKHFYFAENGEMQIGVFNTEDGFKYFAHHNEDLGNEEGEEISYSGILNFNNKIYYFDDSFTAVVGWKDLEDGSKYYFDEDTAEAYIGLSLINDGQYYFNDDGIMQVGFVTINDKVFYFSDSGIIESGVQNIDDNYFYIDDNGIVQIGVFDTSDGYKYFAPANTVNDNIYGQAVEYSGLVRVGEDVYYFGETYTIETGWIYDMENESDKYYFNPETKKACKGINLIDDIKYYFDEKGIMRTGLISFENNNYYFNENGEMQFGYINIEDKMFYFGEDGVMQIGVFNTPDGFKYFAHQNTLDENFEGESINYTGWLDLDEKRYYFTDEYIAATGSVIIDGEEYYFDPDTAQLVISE
# FadD28 binding: inhibitors of Mycobacterium tuberculosis FadD28 bisubstrate binding; FadD28 bisubstrate probe binding, fluorescence polarization; inhibition, % at 12.5 µM; 360,000 compounds, 0.22% hits; in the data active = inhibition above about 8.5%, passing the limit was not always enough; inconclusive = no clear call, values can overlap the other calls
# PrP 5UTR inh: inhibition of PrP 5' UTR reporter expression. cell-based PrP 5' UTR mRNA reporter, plate reader. inhibition, % (concentration not given with the values). 340,000 compounds, 0.35% hits. AID 488862; in the data active = inhibition above about 52%; note: 0 = median of the neutral control wells
# BioA inh: BioA (M. tuberculosis) enzyme inhibition; 360,000 compounds, 0.096% hits; inhibition, % at 9.99 µM; purified M. tuberculosis BioA enzyme, plate reader; in the data active = inhibition above about 40%; inconclusive = no clear call, values can overlap the other calls
# PrP UTR cherry: prion 5' UTR mRNA inhibition, cherry-pick retest. shares compounds with PrP 5UTR inh. cell-based prion protein 5' UTR reporter, plate reader. inhibition, % at 2.5 µM. 1,100 compounds, 48% hits; in the data active = inhibition above about 54%; inconclusive = no clear call, values can overlap the other calls
# * = called active by the depositor; ? = inconclusive; nt = no result shown.
SMILES,PfHsp40 yeast,Yp Topo-I inh,TcdB inh,FadD28 binding,PrP 5UTR inh,BioA inh,PrP UTR cherry
CN1CCc2c(sc(NC(=O)c3ccc([N+](=O)[O-])o3)c2C(N)=O)C1,0,-7,2,0,91*,1,97*
COc1ccc(OC)c2[nH]c(C(=O)N/N=C/c3ccccc3O)cc12,-1,-30,1,4,13,0,nt
C[C@H](CO)N1C[C@H](C)[C@@H](CN(C)Cc2ccc(C(=O)O)cc2)OCCCC[C@H](C)Oc2ccc(NC(=O)Nc3ccc4c(c3)OCO4)cc2C1=O,nt,nt,1,nt,nt,1,nt
Cc1ccc(C(=O)O/N=C(\N)c2ccccn2)cc1,-5,8,1,-3,87*,0,94*
Cc1ccccc1S(=O)(=O)N1C[C@H](O)COC[C@@H]2O[C@H](CC(=O)NCCc3ccccc3)CC[C@H]21,nt,nt,-1,nt,nt,2,nt
C=Cc1cc(OC)c2c(c1)c(=O)oc1c2cc(OC)c2c(O)ccc(C3OC(C)C(O)C(C)(O)C3O)c21 (stereo not given),6,-6,0,-3,68*,nt,75*
CC1(C)OC2C(O1)[C@@H](CO)O[C@H]2n1cnc2c(N)ncnc21 (stereo not given in full),3,4,14*,1,-2,nt,nt
COc1ccc(-c2nsc3c(N4CCCCC4)ncnc23)cc1,0,-3,nt,0,72*,nt,70*
CCOC(=O)C(C)Oc1cccc2c(=O)n(CC(=O)NCc3ccccc3)ccc12 (stereo not given),-2,-11,1,-2,75*,0,88*
Cc1ccccc1C1C(C#N)=C2N=C(N)c3ccccc3N2C2=C1C(=O)CCC2 (stereo not given),1,-2,0,-2,-11,0,nt
NNC(=S)NC1CCCCC1,1,-4,0,-3,80*,-2,-18
CCCNC(=O)N(C)C[C@@H]1Oc2ncc(C#Cc3ccncc3)cc2C(=O)N([C@@H](C)CO)C[C@H]1C,nt,nt,1,nt,nt,-2,nt
C[C@@H](NC(=O)C[C@H]1C=C[C@@H](NC(=O)Cc2ccccn2)[C@@H](CO)O1)c1ccccc1,nt,nt,-1,nt,nt,-1,nt
NC(=S)N/N=C/c1coc2cc(Br)ccc2c1=O,0,7,1,-3,-30,nt,nt
Cc1ccc(C(C)C)c(OCc2ccc(C(=O)N/N=C/c3cccc(O)c3O)cc2)c1,0,3,1,0,62*,nt,65*
CCc1ccc(NC(=O)Cn2c(=O)oc3cc(S(=O)(=O)N4CCOCC4)ccc32)cc1,1,-7,-1,-2,17,0,nt
Cc1c(C(=O)NCCSCc2ccc(Cl)cc2Cl)cccc1[N+](=O)[O-],9,38,-1,-4,-6,0,nt
O=C(c1cccc(C(F)(F)F)c1)C1CCCN(Cc2ncc[nH]2)C1 (stereo not given),14,-2,1,-2,-12,-2,nt
CC(C)NC(=O)N(C)C[C@H]1OCCCC[C@H](C)Oc2ccc(NS(=O)(=O)c3ccc(F)cc3)cc2C(=O)N([C@H](C)CO)C[C@H]1C,nt,nt,-1,nt,nt,3,nt
C[C@H]1CN([C@@H](C)CO)C(=O)c2cc(-c3cccc(F)c3)cnc2O[C@H]1CN(C)C(=O)C1CCCCC1,nt,nt,0,nt,nt,-2,nt
O=C(CSc1ccccn1)Nc1ccc(NC(=O)CSc2ccccn2)cc1,-2,9,0,-1,-21,nt,nt
O=C(/C=C/c1ccc(Cl)cc1)N1CCN(c2c(Cl)cccc2[N+](=O)[O-])CC1,3,32,-1,0,-18,-1,nt
CCCNC(=O)N(C)C[C@H]1Oc2ncc(-c3ccncc3)cc2C(=O)N([C@@H](C)CO)C[C@@H]1C,nt,nt,-1,nt,nt,-1,nt
Cc1cc(C)cc(NC(=O)c2nccnc2C(=O)O)c1,0,0,2,1,-4,0,nt
CCc1ccc(-c2cc(C(=O)Nn3cnnc3)c3ccccc3n2)cc1,-1,2,1,-9,70*,nt,61*
SMILES,PfHsp40 yeast,Yp Topo-I inh,TcdB inh,FadD28 binding,PrP 5UTR inh,BioA inh,PrP UTR cherry
O=C(Nc1ccc(-c2nc3cccnc3s2)cc1)C1CCCO1 (stereo not given),0,9,2,-4,62*,-2,65*
O=C(CSc1nc2c(c(=O)n1-c1ccc(F)cc1)SCC2)N1CCCC1,-1,4,nt,-3,-23,26,nt
Cc1ccc(Nc2nc(-c3c(C)nc4ccccn34)cs2)cc1,0,-8,nt,-3,59*,-1,83*
CC(=NNC(=S)N(Cc1ccccn1)Cc1ccccn1)c1cnccn1,113*,8,-2,-1,80*,nt,58*
COC(=O)c1[nH]c2c(c1C)C(=O)CC(c1ccccc1)C2 (stereo not given),0,6,nt,-1,-21,8,nt
COc1ccc(/C=C2\SC(=O)N(CCCC(=O)Nc3cc(Cl)ccc3C(=O)O)C2=O)cc1,5,12,1,-7,92*,nt,83*
COc1ccc(C2NC3=C(CCC3)C3(C#N)C(OC)(OC)N=C(N)C23C#N)cc1 (stereo not given),-1,-8,nt,2,53*,2,?
Cc1nc2cc(-c3ccccc3)sc2c(=O)n1N,-1,13,2,1,81*,nt,78*
Cc1cc(C=C2C(=O)c3ccccc3C2=O)c(C)n1-c1ccccc1,-1,3,nt,-2,75*,7,62*
CN1CCN(C(=O)CCCN2C(=O)/C(=C/c3ccccc3)SC2=S)CC1,1,24,0,0,-16,1,nt
O=C(Nc1nc2cc3c(cc2s1)OCCO3)c1ccco1,1,-2,0,-3,78*,-2,81*
Cc1nccn1CCCNCc1c(C(=O)N2CCCCCCC2)nc2ccc(Cl)cn12,0,-2,nt,-4,84*,nt,-13
Cc1cc(C2C(C#N)=C(N)OC3=C2C(=O)CCC3)c(C)s1 (stereo not given),-1,9,nt,-2,-9,-1,nt
COc1cccc(-c2sc3ccc(OC)cc3c2C#CC2(O)CCCCC2)c1,-1,28,1,0,-21,-1,nt
O=C(c1cc2n(n1)C(C(F)(F)F)CC(c1ccco1)N2)N1CCc2ccccc2C1 (stereo not given),2,4,nt,1,64*,-2,-17
Cc1ccc(CN2C(=O)S/C(=C\c3ccccc3OCC(=O)O)C2=O)cc1,2,-2,1,-8,81*,nt,-15
Clc1ccccc1N=Nc1ccccn1,0,-6,0,1,68*,nt,-22
CO[C@H]1CN(C)C(=O)c2cc(NC(=O)CC(F)(F)F)ccc2OC[C@@H](C)N(C(=O)C2CC2)C[C@H]1C,nt,nt,0,nt,nt,nt,nt
Cc1cc(C)nc(SCc2ccc(Cl)cc2)n1,0,16,-1,-2,-11,1,nt
CCOC(=O)C1(CC)Oc2ccccc2C(c2ccc(OC)cc2)=C1C(=O)OC (stereo not given),2,34,0,0,71*,0,-7

# From PubChem
